RGS4-Gao reg: modulates binding of RGS4 to human Galphao; P09471; Multiplexed bead flow cytometry; actives lie on both sides; binding response (% of control), % at 10 µM; 0.33% of 220,000 active; in the data active = binding response below about 49% or above about 150%; inactive = in between;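 note: fluorescent Galphao activated with aluminum fluoride binding bead-coupled RGS4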
Target sequence (P09471 whole entry, looked up): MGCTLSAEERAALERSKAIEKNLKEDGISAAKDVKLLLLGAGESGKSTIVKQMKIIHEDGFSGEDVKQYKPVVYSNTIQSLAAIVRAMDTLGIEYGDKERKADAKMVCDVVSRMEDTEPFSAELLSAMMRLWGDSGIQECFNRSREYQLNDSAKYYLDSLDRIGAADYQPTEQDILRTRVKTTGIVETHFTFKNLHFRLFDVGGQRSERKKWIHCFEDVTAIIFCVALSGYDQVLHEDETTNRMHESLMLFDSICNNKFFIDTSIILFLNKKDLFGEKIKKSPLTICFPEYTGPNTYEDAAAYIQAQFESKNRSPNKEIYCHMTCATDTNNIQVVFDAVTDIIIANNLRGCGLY
RGS16-Gao HTS: regulators of human RGS16-Galphao interaction. O15492+P09471. bead-based flow cytometry RGS16-Galphao binding, fluorescence; actives lie on both sides. binding response (% of control), % at 10 µM. 0.38% of 220,000 active. AID 1441;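 note: Galphao activated by GDP with aluminum fluoride before binding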
Target sequence (O15492 whole entry, looked up): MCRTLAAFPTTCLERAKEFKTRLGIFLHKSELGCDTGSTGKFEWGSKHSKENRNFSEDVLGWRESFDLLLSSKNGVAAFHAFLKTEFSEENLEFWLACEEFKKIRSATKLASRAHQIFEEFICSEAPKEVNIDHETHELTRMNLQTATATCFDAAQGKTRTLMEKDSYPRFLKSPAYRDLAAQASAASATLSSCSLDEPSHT
Target sequence (P09471 whole entry, looked up): as the sequence (P09471 whole entry, looked up) above
GSH bead fluor: compound fluoresces at 488/530 nm on GSH beads | 0.25% of 190,000 active | GSH beads flow cytometry, compound fluorescence 488/530 nm; stronger effect = higher value | fluorescence (KMESF) at 10 µM; in the data active = fluorescence above about 89;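 note: glutathione beads carrying GST-tagged Bcl family fusion proteins plus one bare bead set; values are compound well signal with DMSO vehicle wells as background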
RGS7-Gao reg: modulates binding of RGS7 to human Galphao; P09471; Multiplexed bead flow cytometry; actives lie on both sides; binding response (% of control), % at 10 µM; 0.35% of 220,000 active; in the data active = binding response below about 49% or above about 150%; inconclusive = no clear call, values can overlap the other calls; inactive = in between;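 note: fluorescent Galphao held in activated GDP-AlF4 state binding bead-coupled RGS7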
Avidin fluor: compound fluoresces at 488/530 nm on avidin beads; compound fluorescence 488/530 nm, flow cytometry; stronger effect = higher value; fluorescence (KMESF) at 10 µM; 0.38% of 220,000 active; AID 1775; in the data active = fluorescence above about 47
RGS8-Gao reg: regulators of human RGS8-Galphao interaction. P09471. multiplexed bead flow cytometry, RGS8-Galphao binding; actives lie on both sides. response (percent of control binding), % at 10 µM. 0.34% of 220,000 active. AID 1423; in the data active = response below about 60% or above about 140%; inactive = in between;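 note: Galphao activated as the GDP aluminium fluoride complex binding bead-coupled RGS8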
RGS-Gao: modulates binding between human RGS4 and Galphao; shares compounds with RGS16-Gao HTS; multiplexed bead flow cytometry, RGS–Galpha-o binding; RGS4–Galpha-o binding response, % at 10 µM; 99% of 1,600 active; AID 1504;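 note: fluorescently labeled Galpha-o bound to GDP with aluminium fluoride binding biotinylated RGS beads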
Avidin counter: interferes with biotinylated probe binding to avidin beads; shares compounds with RGS16-Gao HTS; streptavidin beads, fluorescein-biotin binding, flow cytometry; inhibition, % at 10 µM; 1,700 tested, under 10 active;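 active = inhibition above 50%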;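 note: median green fluorescence of gated singlet beads compared with DMSO control wells; 0% = DMSO wells and 100% = complete loss of bead fluorescence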
RGS8-Gao confirm: RGS8-Galphao interaction regulation, single point confirmation; shares compounds with RGS16-Gao HTS; bead-based flow cytometry RGS8-Galphao binding, fluorescence; actives lie on both sides; binding response (% of control), % at 10 µM; 3% of 1,700 active; in the data active = binding response below about 72% or above about 130%; inactive = in between;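 note: Galphao activated as GDP AlF4 complex before binding bead RGS8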
RGS7-Gao single: RGS7-Galphao interaction regulation, single point confirmation | 7.8% of 1,700 active | bead-based flow cytometry RGS7-Galphao binding; actives lie on both sides | response (percent of control binding), % at 10 µM | shares compounds with RGS16-Gao HTS | AID 1837; in the data active = response below about 75% or above about 130%; inactive = in between;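 note: fluorescent Galphao activated with GDP and aluminum fluoride binding bead-coupled RGS7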
RGS16-Gao single: RGS16-Galphao interaction regulation, single point confirmation. shares compounds with RGS16-Gao HTS. 4% of 1,700 active. response (% of control binding), % at 10 µM. AID 1838. bead-based flow cytometry, RGS16-Galphao binding; actives lie on both sides; in the data active = response below about 74% or above about 130%; inactive = in between;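 note: Galphao activated as the GDP aluminium fluoride complex binding bead-coupled RGS16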
RGS4-Gao confirm: confirmation of regulators of human RGS4-Galphao interaction; shares compounds with RGS16-Gao HTS; RGS4-Galphao binding, multiplexed bead flow cytometry; actives lie on both sides; binding response (% of control), % at 10 µM; 4% of 1,700 active; AID 1840; in the data active = binding response below about 74% or above about 130%; inactive = in between
RGS19-Gao conf: confirmation of regulators of human RGS19-Galphao interaction | shares compounds with RGS16-Gao HTS | bead-based flow cytometry RGS19-Galphao binding; actives lie on both sides | response (percent of control binding), % at 10 µM | 5% of 1,700 active; in the data active = response below about 50% or above about 160%; inactive = in between;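 note: 100% = no compound control and 0% = blank background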
* marks the source's active call; other numbers are inactive results; ? = inconclusive; . = no result given; [ ] = remark or other dose. This is a sample that favours compounds with a hit; in the whole collection about 1.2% have one here. Unless noted, the rule behind the calls is not given here.

SMILES	RGS4-Gao reg	RGS16-Gao HTS	GSH bead fluor	RGS7-Gao reg	Avidin fluor	RGS8-Gao reg	RGS-Gao	Avidin counter	RGS8-Gao confirm	RGS7-Gao single	RGS16-Gao single	RGS4-Gao confirm	RGS19-Gao conf
O=C(CN1C(=O)NC2(CCCC2)C1=O)Nc1nc(-c2ccc(F)cc2)cs1	99	95	15	101	10	100	.	.	.	.	.	.	.
O=P(CCCCCCCCCP(=O)(c1ccccc1)c1ccccc1)(c1ccccc1)c1ccccc1	99	97	31	94	8	95	.	.	.	.	.	.	.
CCN1C(=O)C2(SC(NC(C)=O)=NN2C(C)=O)c2cc(C)cc(C)c21 (centres undefined)	75	8	5	77	6	76	.	.	.	.	.	.	.
CCC(=O)N1CCN(CCN=CC2=C(O)CC(C)(C)CC2=O)CC1	105	165	26	106	10	146*[activator]	105*	1	97	99	99	97	97
CCOC(=O)/C(C#N)=C/Nc1cc(C(=O)OCC)cc2c(OC)c(OC)ccc12	-4.8*	-5.8*	.	?	-1	17*	.	-1	100	95	96	95	95
COc1ccc2c(CC(=O)OCC(=O)c3ccc(F)cc3)coc2c1	113	105	29	181*[activator]	102*	99	113*	-1	102	103	102	105	121
CC(=O)N1N=C(c2ccco2)CC1c1cc2ccc(C)cc2nc1Cl (centres undefined)	103	100	.	?	4	99	.	.	.	.	.	.	.
CC(=O)c1ccc(NC(=S)NC(=O)c2c(Cl)c(C)nn2C)cc1	98	87	10	101	3	94	.	.	.	.	.	.	.
CCC12CN3CCN(CC(C3)/C1=N\NC(=O)c1ccc(Cl)cc1)C2	99	94	12	90	6	97	.	.	.	.	.	.	.
O=C(O)C1CCCN1S(=O)(=O)c1ccc2[nH]c(=O)c(=O)[nH]c2c1 (centres undefined)	158*[activator]	161	33	144	22	133	.	1	102	102	100	102	79
Cn1c(NC2CCCCC2)c(N=O)c(=O)n(C)c1=O	101	104	23	101	9	103	.	.	.	.	.	.	.
O=C(NC(=S)Nc1ccc(N2CCCCC2)cc1)c1ccc2c(c1)OCCO2	107	204*[activator]	6	107	14	125	107*	0	102	98	100	97	101
CCN(CC)C(=O)Oc1ccc(Cl)c2cccnc12	101	100	29	?	10	103	.	.	.	.	.	.	.
Cc1nnc(SCCN2CCOCC2)c2nn(-c3ccccc3F)c(C)c12	110	180*[activator]	3	109	13	121	110*	0	110	111	113	109	112
COc1ccc(-c2cc(C(F)(F)F)c(C#N)c(SCC(=O)Nc3ccccc3C#N)n2)cc1	256*[activator]	469	71	153*[activator]	49*	121	.	0	102	89	100	92	114
CCOC(=O)C(=Cc1ccc(-n2ccnc2)cc1)C(=O)OCC	4.6*	-2.5*	10	?	-2	6.7*	.	-2	100	105	100	103	94
CCN(CC)CC(=O)n1c2c(c3ccccc31)CCCC2	81	-100*	9	78	7	71	81*	0	101	102	105	100	92
CC1CCc2nc(NC(=O)CN3CCN(c4ccccc4)CC3)sc2C1 (centres undefined)	104	105	11	103	17	104	.	.	.	.	.	.	.
CC(=O)O/N=C1\C(=O)N(Cc2ccc(C)cc2)c2ccccc21	76	18	15	71	10	58*	76*	.	.	.	.	.	.
CC1=C(C)CC(C(=O)Nc2cccc(Cl)c2)C(C(=O)O)C1 (centres undefined)	103	104	46	99	15	101	.	.	.	.	.	.	.
COc1ccc(NC(=S)NCCc2ccc(F)cc2)c(OC)c1	88	19*	9	92	2	66	88*	-1	100	99	98	100	95
CC(C)COc1ccc2[nH]c3c(c2c1)CCCC3=O	118	336*[activator]	9	103	12	121	118*	0	105	105	103	101	97
O=C(Nc1ccccc1F)c1ccc(COc2ccc(Cl)cc2Cl)o1	101	106	16	101	7	103	.	.	.	.	.	.	.
CN=C1c2cc3c(Br)c(OC)ccc3n2CCN1C	152*[activator]	153	8	128	16	97	.	-1	104	95	105	99	96
COCCn1nnnc1C(C(C)C)N1CCC(Cc2ccccc2)CC1 (centres undefined)	155*[activator]	151	24	102	4	87	.	-1	104	104	104	101	92
SMILES	RGS4-Gao reg	RGS16-Gao HTS	GSH bead fluor	RGS7-Gao reg	Avidin fluor	RGS8-Gao reg	RGS-Gao	Avidin counter	RGS8-Gao confirm	RGS7-Gao single	RGS16-Gao single	RGS4-Gao confirm	RGS19-Gao conf
CC(=O)c1c(C)[nH]c(C(=O)CSc2nnc(-c3ccco3)o2)c1C	100	100	11	?	8	100	.	.	.	.	.	.	.
O=C(/C=C/c1ccc2c(c1)OCO2)Nc1nc(-c2ccc(F)cc2)cs1	82	183*[activator]	12	102	7	119	82*	1	102	104	101	98	89
c1ccc(CCc2nc3ccccc3[nH]2)cc1	91	100	11	93	11	95	.	.	.	.	.	.	.
CCOc1ccc2cc(C3CC(c4ccco4)=NN3S(C)(=O)=O)c(Cl)nc2c1 (centres undefined)	98	99	.	?	6	98	.	.	.	.	.	.	.
CCCN(C(=O)c1cc2c(s1)CCC2)c1c(N)n(Cc2ccccc2)c(=O)[nH]c1=O	84	92	.	?	4	98	.	.	.	.	.	.	.
CCc1nc(SCc2ccccn2)[nH]c(=O)c1C	104	104	11	104	12	102	.	.	.	.	.	.	.

Bioassay records from PubChem.
